PrPC TRFRET = reduces human prion protein on the cell surface. cell surface PrPC, TR-FRET read-out. inhibition, % at 13.8 µM. 0.43% of 370,000 active; in the data active means inhibition above about 24%
PriA SSB inh = K. pneumoniae PriA-SSBct interaction inhibition; AID 1272365; AlphaScreen SSBct-PriA binding, biotinylated peptide; inhibition, % at 33 µM; 0.6% of 430,000 active; in the data active means inhibition mostly above about 37%, no sharp cut-off; inactive means mostly below about 20%
CCHFV vOTU inh = CCHFV vOTU protease inhibition; Pep-AMC fluorescence; inhibition, % at 11.5 µM; 0.55% of 370,000 active; AID 651958; in the data active means inhibition above about 30%
BH1578 lux ind = inducers of Vibrio cholerae quorum light production without autoinducers | V. cholerae BH1578 lux reporter, luminescence, 6 h | activation, % at 18.7 µM | 0.16% of 350,000 active | AID 588436; in the data active means activation mostly above about 9.7%, no sharp cut-off
VHR inh abs = blocks human VHR1 dual specificity phosphatase; recombinant VHR phosphatase, pNPP absorbance; inhibition, % at 13.3 µM; P51452; 0.52% of 290,000 active; in the data active means inhibition above about 50%
Target sequence (P51452 whole entry, looked up): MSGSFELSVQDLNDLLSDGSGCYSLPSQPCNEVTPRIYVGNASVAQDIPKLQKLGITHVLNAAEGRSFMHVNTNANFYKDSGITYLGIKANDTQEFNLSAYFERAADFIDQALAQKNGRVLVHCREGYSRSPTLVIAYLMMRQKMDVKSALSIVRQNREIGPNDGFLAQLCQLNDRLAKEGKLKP
TcdB GH inh = blocks C. difficile toxin B glycohydrolase activity; TcdB glycohydrolase enzymatic assay, plate reader; P18177; AID 652162; 0.24% of 350,000 active; inhibition, % at 9.99 µM; in the data active means inhibition above about 10%
Numbers stand for hits; n = inactive; x = not tested or not shown; + = active, no number. In the library only some 1.5% were active in any assay of this set; here they are far more common.

SMILES	PrPC TRFRET	PriA SSB inh	CCHFV vOTU inh	BH1578 lux ind	VHR inh abs	TcdB GH inh
Cc1nn(C(C)C)c(C)c1S(=O)(=O)NC[C@H](O)c1csc2ccccc12	x	n	x	x	x	x
CN(C(=S)Nc1ccccc1)c1ccccc1	n	n	n	n	n	x
O=C(CSc1nnc(-c2ccccn2)n1Cc1ccco1)c1ccc(Cl)cc1	n	89.9	n	n	n	x
Nc1ccc2nc(-c3ccc(N)c(Cl)c3)[nH]c2c1	n	43.9	n	n	n	x
CC1CCCC(C)N1CC(O)COCC1COc2ccccc2O1 (stereo not drawn)	n	n	n	n	55.2	x
CC(=O)C1=CCC(c2ccc(C)cc2)N(S(=O)(=O)c2ccc(C)cc2)C1 (stereo not drawn)	n	x	n	x	x	12.2
Cc1cc(=O)[nH]c(NN=C/C=C/c2ccccc2)n1	x	n	x	x	x	x
COc1ccc(OC)c(-c2nnc(NC(=O)CCc3ccccc3)s2)c1	x	n	x	x	x	x
CCCn1c(=NC(=O)COc2ccccc2)sc2cc(S(C)(=O)=O)ccc21	x	n	x	x	x	x
CC(=O)c1ccc(NN=C(C(N)=O)C2=NC(C)(C)Cc3ccccc32)cc1	x	49.9	x	x	x	x
CCc1sc(N(C(=O)Cc2ccccc2)c2ccccc2)nc1-c1ccccc1	n	n	n	n	n	x
CCOc1ccc2nc(N3CCCC(C(=O)NC4CCCC4)C3)sc2c1 (stereo not drawn)	n	n	n	n	52.7	n
CCN1CCN(C(=O)N2CCCC[C@H](c3ccc(Cl)cc3)C2)C(=O)C1=O	x	n	x	x	x	x
CS(=O)(=O)c1ccc(CC(=O)Nc2onc3c2CCCC3)cc1	x	n	x	x	x	x
Cc1nc(NC(=O)CN2CCN(c3ccccc3F)CC2)sc1C(=O)N(C)C	n	n	n	n	57.0	n
CCCn1nnnc1NCc1c(Cl)cccc1Cl	n	n	n	n	n	n
Cc1ccc(CNC(=O)CN2C(=O)COc3ccc(C)cc32)cc1	n	39	n	n	n	x
O=C(Nc1nc(-c2ccncc2)cs1)c1ccc2c(c1)CCCC2	x	n	x	x	x	x
CC(OC(=O)c1ccccc1C(=O)N(C)c1ccccc1)C(=O)Nc1ccc(C(N)=O)cc1 (stereo not drawn)	n	n	n	n	x	n
Cc1cc2c(c(=O)n1Cc1cccs1)[C@H](c1ccc3c(c1)OCO3)C(C#N)C(=N)O2 (stereo partly drawn)	x	n	x	x	x	x
CCCCCCCCCCCCCCCC[n+]1ccc(/C=N/O)cc1	31	x	56	n	n	n
O=C(Nc1ccc(NC(=O)C2CC2)cn1)c1ccccc1	n	n	n	n	n	n
COc1ccc(CNCCc2ccc3c(c2)OCO3)cc1Br	n	n	n	n	n	11
Cc1cccc(NC(=S)NN=Cc2cccc([N+](=O)[O-])c2)c1	x	n	x	x	x	x
O=[N+]([O-])c1ccc(/C=N/Nc2ccccn2)cc1	n	x	n	n	58	n
SMILES	PrPC TRFRET	PriA SSB inh	CCHFV vOTU inh	BH1578 lux ind	VHR inh abs	TcdB GH inh
CNC(=O)C(=O)NC[C@@H](c1cccc2ccccc12)N1CCOCC1	x	n	x	x	x	x
CCCN(CC(=O)Nc1ccccc1C)C(=O)C1CCN(S(=O)(=O)c2ccc(C)c(C)c2)CC1	n	x	n	n	x	n
O=C(Nc1cccs1)N1CCCCC(c2ccc(F)cc2)C1 (stereo not drawn)	x	n	x	x	x	x
C=C(C)C1CC=C(C)C(=NNc2ccccc2[N+](=O)[O-])C1 (stereo not drawn)	x	41	x	x	x	x
O=C(CCc1c(F)cccc1Cl)NC1CCN(c2ccc(C(F)(F)F)cn2)C1 (stereo not drawn)	x	n	x	x	x	x
O=C(Nc1nnc(-c2ccc(F)cc2)o1)c1ccc(S(=O)(=O)N2CCOCC2)cc1	x	n	x	25	n	x
Nc1ccc(N=Nc2ccccc2)c2cccnc12	n	59	n	n	n	n
Oc1ccc(CCNc2ncnc3ccc(Cl)cc23)cc1	36	n	n	n	n	11
Cn1c(=O)oc2cc(S(=O)(=O)N3CCC(C(=O)N4CC=C(c5ccccc5)CC4)CC3)ccc21	n	115	n	n	n	n
O=C(OCn1nnc2ccccc2c1=O)c1cc2ccccc2o1	n	n	n	n	n	13
CCOc1cc2c3c(c1)C1(Nc4ccccc4S1)C(=O)N3C(C)(C)CC2C (stereo not drawn)	n	40	n	n	n	x
O=C1N=C2SCCN2/C1=C\c1ccc(Cl)cc1	n	n	n	n	55.7	x
O=S(=O)(NCc1cc(-c2cccs2)n(C2CCCC2)n1)c1cccs1	x	n	x	x	x	x
Cc1nc2c(C)cccn2c1C(O)=C1C(=O)C(=O)N(CCN2CCOCC2)C1c1cccs1 (stereo not drawn)	x	n	x	x	x	x
Cc1nn(Cc2c(F)cccc2Cl)c(C)c1NC(=O)C1CC1	n	n	n	n	50.8	x
CC1CCCN(c2ccc(C(=O)Nc3nnc(C4CC4)s3)cc2[N+](=O)[O-])C1 (stereo not drawn)	n	n	n	n	n	n
O=C(Nc1ccc2c(c1)C(=O)N1CCCC[C@H]1CCO2)c1cncc(Br)c1	x	n	x	x	x	x
COc1ccc(C(=O)NNC(=O)Cc2ccc([N+](=O)[O-])cc2)cc1	n	n	n	n	n	x
Cc1ccc(Nc2ccc(NC(=O)Cc3ccccc3)cc2)nn1	x	n	x	x	x	x
CCc1ccc(Nc2n[n+](-c3ccccc3)c(-c3ccc(SC)cc3)s2)cc1	n	66	n	n	n	n
COc1ccc(NC(=O)CCCN2C(=O)CN(C)C2=O)c(OC)c1	n	56.9	n	n	x	n
O=C(NCc1ccccn1)C(=O)NCC(c1cccs1)N1CCc2ccccc21 (stereo not drawn)	x	n	x	x	x	x
CC(C)n1ccc(-c2nnc(NC(=O)c3ccc(N4C(=O)CCC4=O)cc3)o2)n1	x	n	x	x	x	x
COc1ccc(C)cc1NC(=O)C(OC(=O)C1=NNC(=O)CC1)c1ccccc1 (stereo not drawn)	n	n	n	n	x	13
COC(=O)CCC(=O)OC1(C)C(=O)C2=CN(CCCCO)C(c3ccc(OC)cc3)=CC2=C(Br)C1=O (stereo not drawn)	x	x	x	x	n	x
SMILES	PrPC TRFRET	PriA SSB inh	CCHFV vOTU inh	BH1578 lux ind	VHR inh abs	TcdB GH inh
COC(=O)c1ccccc1NS(=O)(=O)c1ccc2c(c1)oc(=O)n2C	n	n	n	n	51.7	n
CC12CCC(=O)N1C(C(=O)OCc1c(Cl)cccc1Cl)CS2 (stereo not drawn)	n	n	n	n	n	12.1
COc1ccc(NC2CCCN(C(=O)CN3CCOC3=O)C2)cc1OC (stereo not drawn)	n	n	n	n	n	11.5
O=C(COC(=O)CSc1ccc([N+](=O)[O-])cc1)NC1CCCCCCC1	n	n	n	n	x	n
O=[N+]([O-])c1cccc(C(=Nc2ccccc2Cl)NO)c1	n	n	n	n	n	x
CCOC(=O)c1c(C)n(Cc2ccccc2)c2ccc(OCC(O)Cn3nc(C)nc3C)cc12 (stereo not drawn)	n	104.2	n	n	n	n
O=C(NCCCN1CCCC1)c1ccc2c(c1)N(Cc1ccccc1F)C(=O)c1ccccc1S2(=O)=O	n	n	n	n	51	n
